Records with an inconclusive call do not appear. Unmarked numbers belong to inactive results. The call rests on the fitted dose curve; in most records, active means well fitted curve in the direction sought with a large enough effect; inconclusive means small, poorly fitted or top-dose-only effect, or another doubt; inactive means no such curve, though single readings can be large or run the other way.

Max response data for 38 compounds are collected here from PubChem BioAssay (NCATS).
On the % scale 0 is the no-effect control and ±100 the full control effect.

A short description of this test: qHTS Assay for Identifying Gametocytocidal Compounds (AID 743244).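 Further: actives lower the fluorescent signal which means gametocytes are killed.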 Conditions: P. falciparum 3D7 stage III-V gametocytes, alamarBlue, 72 h; max response: stronger effect = lower value. The procedure, abridged: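 Fluorescence at Ex 525/Em 598 nm, recorded 24 h after alamarBlue addition, reports residual metabolic activity of 3D7 gametocytes (stages III–V) following 72 h compound exposure at 37 °C, 5% CO2.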
With `Nc1ccncc1N`, the max response is 8.86%.

As for `CC(C)NC[C@@H](O)COc1ccc(CC(N)=O)cc1`, the max response was 23.6%. Regarding `Cc1cc(C)c(NC(=O)CN(CC(=O)O)CC(=O)O)c(C)c1Br`, the max response is 9.03%. For `Cc1cccc(C(=O)O)c1O`, the max response is 2.78%. Under `Cc1ccsc1C(=CCCN1CCC[C@@H](C(=O)O)C1)c1sccc1C` stands -0.959%; under `COC(=O)c1cccnc1`, 29%; under `CCCCCOC(=O)Nc1nc(=O)n([C@@H]2O[C@H](C)[C@@H](O)[C@H]2O)cc1F`, 5.02%. Under `CCN[C@H]1CN(CCCOC)S(=O)(=O)c2sc(S(N)(=O)=O)cc21` stands 21.3%; under `NS(=O)(=O)c1cc(-c2nn[nH]n2)c(NCc2cccs2)cc1Cl`, 54.3%; under `CCOC(=O)OC(C)OC(=O)[C@@H]1N2C(=O)[C@@H](NC(=O)[C@H](N)c3ccccc3)[C@H]2SC1(C)C` (stereo partly drawn), 15.8%. To `Cc1cc(OI)c(C(C)C)cc1-c1cc(C(C)C)c(OI)cc1C` belongs 3.81%; to `NC(=O)N[C@@H](CCC(=O)O)C(=O)O`, -4.71%; to `OCCN1C[C@H](O)[C@@H](O)[C@H](O)[C@H]1CO`, 4.21%. Consider `O=C(O)[C@@H]1[C@H]2C[C@H]3c4[nH]c5ccccc5c4CCN3C[C@@H]2CC[C@@H]1O`, for which the max response is -6.8%. To `CC(=O)N1C[C@H](O)C[C@H]1C(=O)O` belongs 11.8%; to `CCCCCCCCCCOc1cc2c(=O)c(C(=O)OCC)c[nH]c2cc1OCC`, -3.15%; to `NS(=O)(=O)c1cc2c(cc1C(F)(F)F)NCNS2(=O)=O`, -4.2%.

Regarding `CN1CCCN=C1COC(=O)C(O)(c1ccccc1)C1CCCCC1` (stereo not drawn), the max response was -2.61%. To `Cc1onc(-c2ccccc2)c1-c1ccc(S(N)(=O)=O)cc1` belongs 7.78%; to `Cc1c(C)c2c(c(C)c1OC(=O)c1cccnc1)CC[C@@](C)(CCC[C@H](C)CCC[C@H](C)CCCC(C)C)O2`, 6.89%; to `Cn1c([N+](=O)[O-])cnc1COC(N)=O`, 1.6%. Under `COc1ccc(C(=O)NCc2ccc(OCCN(C)C)cc2)cc1OC` stands 7.72%; under `CC[C@H](C)[C@H](N)C(=O)O`, -11.6%; under `COc1ccccc1Oc1c(NS(=O)(=O)c2ccc(C(C)(C)C)cc2)nc(-c2ncccn2)nc1OCCO`, -3.79%. Take `Cc1ncc(CO)c(CN)c1O`: the max response is 6.59%.

As for `CC(=O)N[C@H]1[C@H]([C@H](O)[C@H](O)CO)OC(C(=O)O)=C[C@@H]1N=C(N)N`, the max response is 5.37%. To `O=C(O)CCC(=O)O` belongs 4.69%. On to `CCCNC(C)C(=O)Nc1c(C)csc1C(=O)OC` (stereo not drawn), for which the max response is 7.96%. Turning to `O=S1(=O)OC(c2ccc(O)cc2)(c2ccc(O)cc2)c2ccccc21`, the max response is 21.8%.

Consider `CC1CCc2cc(F)cc3c(=O)c(C(=O)O)cn1c23` (stereo not drawn), for which the max response is -10.9%. To `NS(=O)(=O)c1ccc(NC(=O)CCC(=O)O)cc1` belongs -3.82%. For the compound `Cc1ccsc1/C=C/C1=NCCCN1C`, the max response is 6.27%. To `Cc1cc(-n2nc3ccc(Cl)cc3n2)c(O)c(C(C)(C)C)c1` belongs -8.61%; to `CCCCC1(COC(=O)CCC(=O)O)C(=O)N(c2ccccc2)N(c2ccccc2)C1=O`, 1.1%; to `CC(CSC(=O)c1ccccc1)C(=O)N1C[C@@H](Sc2ccccc2)C[C@H]1C(=O)O` (stereo partly drawn), 2.09%. To `CCCCCCCCCCC(CO)CCCCCCCC` (stereo not drawn) belongs -4.55%; to `O=C(O)c1cc(=O)c2ccccc2o1`, 42.7%.

Regarding `NC(=O)CC[C@@H](N)C(=O)O`, the max response was -2.82%.
